The sample as a whole holds a higher share of hits than the screen did.
Pf Dd2 inh = blocks in vitro growth of P. falciparum Dd2; actives 4.3% (n = 120,000); AID 1347417; Potency, µM (series often up to 28.9 µM), usual class: inhibitors; P. falciparum Dd2 growth, SYBR Green, 72 h; active means well fitted inhibition curve with a large enough effect; further: nearly all actives have a fitted effect of over 65% in size
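Infected erythrocytes (Dd2, 0.3% parasitemia, 2.5% hematocrit final) are added to compound in RPMI-1640/Albumax II medium, grown 72 h at 37C in low oxygen, then lysed with saponin/Triton-X containing SYBR Green and read by fluorescence.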
Large screens that a line does not name were inactive.

CC(C)CNC(=O)N1C[C@@H]2CCCN3CCC[C@@H]([C@H]23)[C@H]1CCCC(=O)NCC1CC1	none
O=C(CCCc1ccccc1)N1CCC(c2noc(-c3cnccn3)n2)C1 (centres undefined)	none
CCOc1ccc(NC(=O)CC2C(=O)N(c3ccc(OC)cc3)C(=O)N2C2CCCCC2)cc1 (centres undefined)	none
O=C(O)CSc1c2c(nc3cc(C(=O)Nc4ccc(F)c(Cl)c4)ccc13)CCC2	none
Cc1cn2nc(C(=O)N3CCC(NC(=O)c4cccc(Cl)c4)CC3)cc2c(=O)[nH]1	none
Cc1ccc(CCNC(=O)CN2C(=O)COc3ccc(S(=O)(=O)N4CCC(C)CC4)cc32)cc1	none
Cc1ccc2c(CC(=O)Nc3cccc(C(F)(F)F)c3)coc2c1	none
O=C(NC1CCN(c2cc(-c3ccc(Cl)cc3)[nH]n2)C1)c1ccc(Br)o1 (centres undefined)	Pf Dd2 inh 13µM
CCN(C(=O)C(Cc1ccccc1)NS(=O)(=O)c1cccc2nsnc12)c1ccccc1 (centres undefined)	none
CN1CCN(c2nc3c(c(=O)[nH]2)CCN(Cc2ccc4cc[nH]c4c2)CC3)CC1	none
O=Cc1cccc(N2CCN([S+](=O)([O-])C3CC3)CC2=O)c1	none
CN(Cc1ccccc1)C(=O)C[C@@H]1O[C@H](CNCc2ccc(F)cc2)[C@@H](O)[C@H]1O	none
Cc1ccc(NC(=O)N2CCN(c3nnc(C)c4c(C)n(-c5ccccc5)nc34)CC2)c(Cl)c1	none
CCN1CCC(O)(c2csc(CN(CC)CC)n2)CC1	none
O=C(c1ccc2c(c1)OCO2)N1CCC2(CCCN(CCCc3ccccc3)C2)C1 (centres undefined)	none
COCCOc1ccc2c(n1)CCN(C(=O)C1CCCC1)C2	none
O=C(NC1CCCC1)N1CCCC(c2nn[nH]n2)C1 (centres undefined)	none
COCCOC1CCOC2(CCN(C(=O)COc3ccccc3)CC2)C1 (centres undefined)	Pf Dd2 inh 11.2µM
COC1CN(C2CCN(C(=O)NC(C)(C)C)CC2)C12CCOCC2 (centres undefined)	none
Cc1cccc(CN(C(=O)c2ccco2)c2ccc(CC(=O)N(C)Cc3ccccc3)cc2)c1	none
O=C1CCN(S(=O)(=O)c2ccccc2)CCCN(C(=O)C2(c3ccccc3)CC2)CCN1	Pf Dd2 inh 0.79µM
Cc1ccc(C)c(N2CCN(C(=O)C3CCN(S(=O)(=O)c4ccc5[nH]c(=O)oc5c4)CC3)CC2)c1	Pf Dd2 inh 5.6µM
COc1ccc2[nH]c3c(c2c1)CCNC31CCN(C(=O)CN2CCCC2=O)CC1	none
O=C(Nc1nc2n(n1)C(c1ccccc1)C=C(c1ccccc1)N2)c1ccc(Cl)c([N+](=O)[O-])c1 (centres undefined)	Pf Dd2 inh 8.9µM
CCCCN1C(=O)C(O)(c2c(C)[nH]c3ccccc23)c2cc(Br)ccc21 (centres undefined)	Pf Dd2 inh 11.2µM
COc1ccc(C2CC(=O)Nc3c2c(C)nn3-c2nc(C)cc(C)n2)c(OC)c1OC (centres undefined)	none
Cn1c(C(=O)N2CCC(C(=O)NCCc3ccc(S(N)(=O)=O)cc3)CC2)cc2sccc21	none
O=c1oc2c(CN3CCCC3)c(O)ccc2cc1-c1ccccc1	Pf Dd2 inh 11µM
CC(C)NC(=O)N(C1CC1)C1CCOC2(CCN(C(=O)Nc3ccccc3F)CC2)C1 (centres undefined)	none
Cc1nnc(N2CCCC(C(=O)NCc3ccccc3)C2)c2nn(-c3ccccc3)c(C)c12 (centres undefined)	none
Cc1cc(CN2CCC3(CC2)CC(=O)c2ccc(Cl)cc2O3)no1	none
COc1cc(-c2nc(C3CC(=O)N(c4ccc(Cl)cc4)C3)no2)cc(OC)c1OC (centres undefined)	none
CCOC(=O)c1ccc(NC(=O)CCCc2nc(-c3cc(OC)c(OC)c(OC)c3)no2)cc1	Pf Dd2 inh 12.6µM
COc1ccc(CC(=O)Nc2ccc(N3CCC(NCCCn4cccn4)CC3)cc2)cc1	none
Cc1ccc(C2=NC3(CCN(C(=O)c4ccc5c(c4)OCO5)CC3)ON2)cc1	none
CN(C)C[C@@H]1CN(c2ccccn2)C[C@H]1NC(=O)Cn1c(=O)oc2ccccc21	none
O=C(NC[C@H]1COCc2nc3ccccc3n21)c1cccnc1	none
Cc1ccc(-c2cnc([C@@H]3COCCN3Cc3cn(C)c4ccccc34)[nH]2)cc1	none
CCn1ncc(C(=O)N[C@@H]2CN(c3ncccn3)C[C@H]2CN(C)C)c1C	none
COc1ccc([C@H]2C[C@@H](O)[C@@H](O)[C@@H]2NC(=O)c2c(-c3ccccc3)noc2C)cc1	none
Cc1ccc(Cl)cc1N1CCN(C(=O)c2ccc3c(c2)N(Cc2ccc(F)cc2)CCS3)CC1	Pf Dd2 inh 7.9µM
COc1ccc(NC(=O)CC2C(=O)N(c3ccc(OC)cc3)C(=O)N2C2CCCCC2)cc1 (centres undefined)	none
CCOc1ccc(C(=O)NC2CCN(c3cnn(C)c(=O)c3)CC2)cc1	none
COC1CCN(C(=O)c2ccnc(-c3nnc4ccc(N(C)C)nn34)c2)CC1	none
CCn1cc(-c2ccc(C)cc2)cc1C(=O)NCCN1CCOCC1	none
CCOC(=O)c1ccc(NC(=O)C2CCCN(c3cnccn3)C2)cc1 (centres undefined)	none
CN(C)CCN(Cc1ccsc1)C(=O)[C@H]1CCC[C@H](O)C1	none
O=C1NCCCCCCN(Cc2ccncc2)[C@@H]2CN(C3CCC3)CC[C@H]12	none

Screening data from PubChem BioAssay.
